Most compounds without a hit are left out; they make up all but 2.8% or so of the library.
ERa SRC1 inh: ER-alpha (human) coactivator binding inhibition. AID 629. TR-FRET ER-alpha LBD / SRC-1 peptide, estradiol-bound. inhibition, % at 25.6 µM. P03372. 86,000 compounds, 1.7% hits; in the data active = inhibition above about 50%
EphB4 ephrin blk: blocks human EphB4 binding to ephrin-B2. P54760. EphB4 LBD / TNYL-RAW-Alexa532 peptide, fluorescence polarization. inhibition, % at 7 µM. 97,000 compounds, 0.15% hits. AID 720;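 active = inhibition above the screen-wide mean inhibition plus 3 SD, cut at about 15% in these data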
ERb coact inh: blocks coactivator binding to human estrogen receptor beta | Q92731 | TR-FRET ER-beta LBD / SRC1-Cy5 peptide binding; receptor agonist-loaded with 1 µM estradiol | inhibition, % at 25.6 µM | 86,000 compounds, 1.3% hits | AID 633;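 active = compounds whose percent inhibition of the receptor-coactivator binding signal exceeds about 50% in the single-dose screen, limit read from the data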
Target sequence (Q92731 whole entry, looked up, the tested form may be a part): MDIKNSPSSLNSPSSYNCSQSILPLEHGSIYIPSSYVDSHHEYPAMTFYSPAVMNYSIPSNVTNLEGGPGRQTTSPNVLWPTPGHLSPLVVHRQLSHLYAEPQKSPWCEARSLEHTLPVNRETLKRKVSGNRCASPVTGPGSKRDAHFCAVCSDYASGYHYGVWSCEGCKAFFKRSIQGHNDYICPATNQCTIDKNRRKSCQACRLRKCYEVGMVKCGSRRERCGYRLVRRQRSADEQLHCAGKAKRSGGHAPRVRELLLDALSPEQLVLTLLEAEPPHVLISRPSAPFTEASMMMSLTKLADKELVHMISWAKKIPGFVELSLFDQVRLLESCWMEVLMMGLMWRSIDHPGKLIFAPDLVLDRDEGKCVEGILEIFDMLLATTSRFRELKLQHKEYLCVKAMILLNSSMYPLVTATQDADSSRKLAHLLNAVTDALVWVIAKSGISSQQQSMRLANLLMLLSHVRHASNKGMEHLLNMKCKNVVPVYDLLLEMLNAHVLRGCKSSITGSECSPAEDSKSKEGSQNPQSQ
ERa coact pot: ER-alpha (human) coactivator binding potentiation; P03372; 86,000 compounds, 1.3% hits; coactivator binding (% of control), % at 25.6 µM; TR-FRET ERalpha-LBD/SRC-Cy5 coactivator binding, 2 h; 100 = basal binding, no effect; in the data active = activity above about 200%;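 also: binding measured in presence of low estradiol as agonist stimulus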
Each line names hits and unclear results; the compound was inactive in the other large screens; [ ] = remark or other dose.

O=S(=O)(Nc1nc2ccccc2nc1Nc1ccc2c(c1)OCCO2)c1cccs1	ERa SRC1 inh 69.8[fluorescence artefact?], ERb coact inh 71.5[fluorescence artefact?] (no result: EphB4 ephrin blk)
CCC(=O)Nc1nonc1-c1nc2ccccc2n1Cc1ccccc1	none
O=C(Nc1ccccc1)c1ccc(S(=O)(=O)N2CCCCC2)cc1	none (no result: ERa SRC1 inh, ERb coact inh, ERa coact pot)
COC(=O)c1ccc(-c2ccco2)n1Cc1nc(-c2ccc(OC)c(OC)c2)oc1C	ERa SRC1 inh 70[fluorescence artefact?], ERb coact inh 67[fluorescence artefact?] (no result: EphB4 ephrin blk)
CCCC(C)C(=O)NCc1ccccc1OC (stereo not given)	none
NC(=O)c1ccsc1NC(=O)COC(=O)Cc1ccsc1	ERa SRC1 inh 54.8[fluorescence artefact?], ERb coact inh 59.6
Cc1ccc(CSc2nnc(-c3ccco3)o2)cc1	none
O=C(NC1CCCCC1)C(c1ccccc1)N1CCc2ccccc21 (stereo not given)	ERa SRC1 inh 99.0[fluorescence artefact?]
CCOC(=O)N1CCC(NC(=O)c2csc3c2CCCC3)CC1	none
Cc1ccc(C(=O)C(C)OC(=O)c2n[nH]c(=O)c3ccccc23)cc1 (stereo not given)	none (no result: ERa SRC1 inh, ERb coact inh, ERa coact pot)
O=C1CC(N2CCN(c3ccc(C(=O)c4ccc(F)cc4)cc3)CC2)C(=O)N1 (stereo not given)	ERa coact pot 221
Cc1nc2ccccc2n2c(O)c(CC(=O)O)cc12	ERb coact inh 58.4[fluorescence artefact?] (no result: EphB4 ephrin blk)
COc1ccc(-c2nn3c(-c4ccc(F)cc4)nnc3s2)cc1	none
CN(C)S(=O)(=O)c1ccc(C(=O)Nc2ccc(Cl)cc2)cc1	ERb coact inh 64.1[fluorescence artefact?]
Cc1c(CNCc2cccs2)c(C(=O)O)c(C)n1Cc1ccccc1	ERa coact pot 229[fluorescence artefact?]
C/C(N)=C(/C#N)C(=O)CSc1nnc(Cc2ccccc2F)n1N	ERa SRC1 inh 69, ERb coact inh 81
Cc1cc(C)cc(NC(=O)N2CCC(c3nc4ccccc4o3)CC2)c1	ERa coact pot 680[fluorescence artefact?]
COc1ccc(-c2ccc(C#N)c(SCC(=O)Nc3sc4c(c3C#N)CCC4)n2)cc1OC	ERa SRC1 inh 84[fluorescence artefact?], ERb coact inh 65[fluorescence artefact?]
CCOc1c2ccc(C(=O)NCc3ccc(C)cc3)cc2nn1CCOC	none (no result: ERa SRC1 inh, ERb coact inh, ERa coact pot)
O=C(CSc1nnc2scc(-c3ccc(Cl)cc3)n12)NCc1ccc2c(c1)OCO2	ERa coact pot 212.6
Cc1cccc2c(=O)c(C(=O)NCCCN3CCOCC3)c[nH]c12	none
O=C(CC1(C(F)(F)F)OCCO1)Nc1ccc2c(c1)OCO2	none
O=C1C(C=NCc2cccnc2)=C(O)c2ccccc21	none
CN(c1ccc(Cl)cc1)c1cc(=O)n(C)c2ccccc12	EphB4 ephrin blk 120.3[fluorescence artefact?]
C=CCn1c(O)c(C(CC)=NCc2cccnc2)c(=O)[nH]c1=O	ERb coact inh 50.2
C/C(N)=C(/C#N)C(=O)CSc1nnc(-c2ccc3c(c2)OCO3)o1	none (no result: ERa SRC1 inh, ERb coact inh, ERa coact pot)
CCOc1ccc(NC(=O)c2ccc(S(=O)(=O)N(C)C)cc2)cc1	none (no result: EphB4 ephrin blk)
COc1ccc(-c2nnc(SC(C)C(=O)Nc3cccc(Cl)c3)o2)cc1 (stereo not given)	none
COc1cccc(C2CC(c3ccc(F)cc3)Nc3nc(N)nn32)c1 (stereo not given)	ERa coact pot 308
COc1cccc(OC)c1-c1nn2c(-c3cc(-c4ccccc4)n[nH]3)nnc2s1	EphB4 ephrin blk 62 (no result: ERa SRC1 inh, ERb coact inh, ERa coact pot)
CCc1cc(=O)oc2cc(C)cc(OC(=O)c3ccco3)c12	none
CCc1nc2ccccc2c(=O)n1NC(=O)c1c(O)c2ccccc2[nH]c1=O	ERa coact pot 272.9 (no result: EphB4 ephrin blk)
O=S(=O)(Nc1nccs1)c1cc(Cl)ccc1Cl	ERa SRC1 inh 56, ERb coact inh 51
COc1ccc(C(=O)CSc2nnc(-c3ccc(S(=O)(=O)N4CCOCC4)cc3)o2)cc1	ERa coact pot 470.0[fluorescence artefact?]
COc1ccccc1N1CCN(CC(O)COc2ccc3c(c2)CCC3)CC1 (stereo not given)	none
CCOC(=O)c1cccc(NC(=O)c2ccco2)c1	none (no result: EphB4 ephrin blk)
CCOc1ccc(Cn2nnc(C(=O)NCc3ccc(OC)cc3)c2N)cc1	ERa coact pot 227.7
Cn1cnnc1SCC(=O)Nc1ccc2nc(SCc3cccc4ccccc34)sc2c1	EphB4 ephrin blk 16.9
COc1cc2cc(C(c3nnnn3C3CCCC3)N3CCc4ccccc43)c(=O)[nH]c2cc1OC (stereo not given)	ERa SRC1 inh 50.1, ERa coact pot 215.6[fluorescence artefact?]
COc1ccc(-c2cn(-c3ccc(C)cc3)c(=O)n2CC(=O)Nc2ccc(OC)cc2OC)cc1	none
Cc1[nH]nc(N2CCCCCC2)c1[N+](=O)[O-]	none
C#CCONC(=O)c1cc(OCC(F)(F)F)ccc1OCC(F)(F)F	none (no result: ERa SRC1 inh, ERb coact inh, ERa coact pot)
COc1cccc(C(=O)NC(C)C(c2cccs2)N2CCN(C)CC2)c1 (stereo not given)	ERb coact inh 67.0[fluorescence artefact?]
O=C(c1ccccc1)c1cnc(Nc2ccccc2Cl)s1	none (no result: ERa SRC1 inh, ERb coact inh, ERa coact pot)
CN1C(=O)CC(N2CCN(c3ccccc3)CC2)C1=O (stereo not given)	none
CCOC(=O)c1cc(OC(=O)c2ccccc2OC)n(-c2ccccc2)n1	ERa SRC1 inh 74.3[fluorescence artefact?]
C=CCn1c(SCC(=O)Nc2ncc(Cc3cc(C(F)(F)F)ccc3Cl)s2)nnc1-c1ccncc1	none (no result: ERa SRC1 inh, ERb coact inh, ERa coact pot)
O=C(Nc1nc(-c2nc3ccccc3s2)cs1)C1COc2ccccc2O1 (stereo not given)	ERa SRC1 inh 67.7 (no result: EphB4 ephrin blk)
O=C(Nc1nc(-c2ccc(S(=O)(=O)N3CCCC3)cc2)cs1)c1cccs1	ERa coact pot 324[fluorescence artefact?]
CCCCSc1nc2c(cc1C#N)CCC2	none
CCOC(=O)c1cnc(SCC(=O)Nc2nnc(CC)s2)nc1N	ERa coact pot 235
CC1CCN(C(=O)C2c3ccccc3C(=O)N3CCc4ccccc4C23)CC1 (stereo not given)	ERa coact pot 623.0[fluorescence artefact?]
CCOC(=O)C1=C(CN2c3ccccc3CC2C)NC(=O)NC1c1ccccc1 (stereo not given)	none
CCOc1ccc(-c2nnn(CC(=O)c3ccc4c(c3)OCCO4)n2)cc1	ERa coact pot 213
CCOC(=O)c1cnn(-c2ccccc2)c1N	none
COc1ccc(NC(=O)c2cc(Cl)ccc2NC(=O)c2ccco2)c(OC)c1	ERa coact pot 217[fluorescence artefact?]
CCOC(=O)C1Cc2ccccc2CN1 (stereo not given)	ERb coact inh 57.3[fluorescence artefact?]
CCc1ccc(Cn2nnc(C(=O)Nc3ccc(OC)cc3OC)c2N)cc1	none
Cc1cc(N2CCN(c3ccccn3)CC2)n2cc(-c3ccccc3)nc2n1	EphB4 ephrin blk 15.8 (no result: ERa SRC1 inh, ERb coact inh, ERa coact pot)
O=C(COC(=O)CC12CC3CC(CC(Br)(C3)C1)C2)NC(=O)NCc1ccco1	none
CCCCOC(=O)c1cc(-c2ccc(/C=N/n3cnnc3)o2)ccc1Cl	ERa SRC1 inh 56
CCOc1ccc(C(C)=O)cc1Cn1nc(C(=O)O)c2ccccc2c1=O	ERa coact pot 252
COC(=O)Cn1cnc2c1c(=O)n(C)c(=O)n2C	none
N#CCN1CCN(CC(=O)Nc2cccc3ccccc23)CC1	none
COc1ccccc1-c1nn2c(-c3ccccc3Cl)nnc2s1	none (no result: EphB4 ephrin blk)
